The text below walks through data of PubChem BioAssay.

The structures appear in SMILES notation. Calls of active or inactive are those of the source. Unless noted, the rule behind the calls is not given here.

The nature of experiment [1]: compounds altering circadian rhythm period length – cell-based, LOPAC library, luminescence reporter (AID 2774).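 Note: values are relative to mean of DMSO wells on each plate.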 Particulars: circadian reporter cells, at 7 µM, actives lie on both sides.
The test system of experiment [2] is Hepatitis C virus NS3 helicase. In words: blockers of NS3h binding to ssDNA – biochemical, fluorescence polarization, LOPAC1280 library, primary screen (AID 687035; in the data active = inhibition above about 37%). Particulars: Purified HCV NS3 helicase, Cy5-dT15 ssDNA binding fluorescence polarization; stronger effect = higher value; concentration not given here. (In general: Polarisation of emitted light reports the rotation of a fluorescent probe.)

Experiment [3] is described as follows: compounds altering Cy5-DNA-NS3h complex signal – biochemical, LOPAC1280, artefact control for HCV NS3 helicase inhibitor project (AID 687037). Particulars: Cy5-DNA-NS3h complex fluorescence interference counterscreen. In general terms: The purpose of a counterscreen is to sort out artefacts and off-target activity.
Experiment [4] can be described thus: viability loss with induced miR-34 in A549 – imaging, A549 dox-inducible miR-34, nuclei and caspase counts, primary screen (AID 1347080;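 active = compounds whose cell count with miR-34 switched on is under 0.7 times the count with it off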). Particulars: A549 miR-34 inducible, Hoechst nuclei count, 48 h.
Experiment [5] in a line: blockers of cellular phospholipid synthesis – cell-based, LOPAC library, screen 4, primary screen (AID 1347384). Particulars: animal cells, phospholipid biosynthesis inhibition screen; at 10 µM.
A short description of experiment [6]: galactose survival enhancers in mitochondrial complex I cybrids – cell-based, galactose medium, ATP luminescence, primary screen (AID 1645843;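 active = z-score of at least 1.8 in each of two replicates, scored against plate mean and spread of sample wells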;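 note: positive z means more ATP and so rescue of galactose-driven cybrid death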). Particulars: complex I mutant cybrid cells, 72 h, stronger effect = higher value.
The mark [7] stands for this setting: stronger effect = lower value, cell number ratio, induced over uninduced.
[8] abbreviates: measured here: relative caspase fold change +Dox/-Dox.
Where [9] appears, read: measured here: total cells with miR-34 induction, stronger effect = lower value.
The mark [10] stands for this setting: measured here: total cells without miR-34 induction.

`Cn1c(=O)c2c(nc(/C=C/c3cccc(Cl)c3)n2C)n(C)c1=O`: the period change in experiment [1] is 0.15 h (inactive). Also, the inhibition in experiment [2] is -2% (inactive). For the same molecule, the fluorescence ratio (interference) in experiment [3] was 1 (inactive). Also, the values for the fold change in experiment [4] (setting [7]) and in experiment [4] (setting [8]) were 1.03 (inactive) and 1.2, respectively. Also, the cell count in experiment [4] (setting [9]) turned out to be 9630; in experiment [4] (setting [10]), 9370. In addition, in experiment [5], the result was inactive. For the same molecule, the z-score in experiment [6] is 1.26 (inactive).
Take `O=c1[nH]c(=O)c2nc3ccccc3nc2[nH]1`: the period change in experiment [1] was -0.07 h (inactive). Also, in experiment [2], the inhibition was -1% (inactive). Besides, in experiment [3], the fluorescence ratio (interference) was 1 (inactive). In addition, the fold change in experiment [4] (setting [7]) is 1.04 (inactive); in experiment [4] (setting [8]), 1.29. For the same molecule, the results for the cell count in experiment [4] (setting [9]) and in experiment [4] (setting [10]) were 8690 and 8380, respectively. In addition, the molecule was called inactive in experiment [5]. Moreover, the z-score in experiment [6] is 0.695 (inactive).
Take `COc1ccc(NC(=O)/C=C/c2ccc(Cl)cc2)cc1`: in experiment [1], the period change is -0.055 h (inactive). Also, the inhibition in experiment [2] is -2% (inactive). In addition, the fluorescence ratio (interference) in experiment [3] is 1 (inactive). The results for the fold change in experiment [4] (setting [7]) and in experiment [4] (setting [8]) were 1.13 (inactive) and 0.89, respectively. Further, the cell count in experiment [4] (setting [9]) worked out at 7420; in experiment [4] (setting [10]), 6550. Besides, in experiment [5], the molecule was classed as inactive. For the same molecule, the z-score in experiment [6] is 0.42 (inactive).
As to `N[C@H](C(=O)O)[C@H](O)C(=O)O`, the period change in experiment [1] was -0.095 h (inactive). Further, the inhibition in experiment [2] is -1% (inactive). Further, the fluorescence ratio (interference) in experiment [3] is 1 (inactive). For the same molecule, the fold change was 0.956 (inactive) in experiment [4] (setting [7]) and 1.57 in experiment [4] (setting [8]). Also, the cell count is 9780 in experiment [4] (setting [9]) and 10200 in experiment [4] (setting [10]). For the same molecule, the outcome in experiment [5] was inactive. In experiment [6], the z-score is 0.175 (inactive).
Take `CCCCCCCCCCCCCCSCC(=O)O`: the period change in experiment [1] was -0.08 h (inactive). The inhibition in experiment [2] is -2% (inactive). Further, the fluorescence ratio (interference) in experiment [3] is 1 (inactive). The fold change in experiment [4] (setting [7]) was 0.985 (inactive); in experiment [4] (setting [8]), 1.37. Further, the figures for the cell count in experiment [4] (setting [9]) and in experiment [4] (setting [10]) were 9840 and 9990, respectively. For the same molecule, the molecule was called inactive in experiment [5]. In experiment [6], the z-score was -0.24 (inactive).
Take `Cc1ccccc1/C=C/C1=NCCN1`: the period change in experiment [1] is -0.13 h (inactive). The inhibition in experiment [2] is -5% (inactive). Besides, the fluorescence ratio (interference) in experiment [3] is 1 (inactive). In addition, the fold change in experiment [4] (setting [7]) is 1.01 (inactive); in experiment [4] (setting [8]) it was 0.996. The figures for the cell count in experiment [4] (setting [9]) and in experiment [4] (setting [10]) were 7710 and 7640, respectively. In addition, the call in experiment [5] was inactive. In experiment [6], the z-score was -1.06 (inactive).
For `NC1(C(=O)O)CCc2cc(C(=O)O)ccc21` (centres undefined), the period change in experiment [1] was 0.185 h (inactive). For the same molecule, the inhibition in experiment [2] is -1% (inactive). Further, the fluorescence ratio (interference) in experiment [3] was 1 (inactive). Further, the fold change in experiment [4] (setting [7]) is 0.993 (inactive); in experiment [4] (setting [8]), 1.76. The cell count in experiment [4] (setting [9]) came to 10900; in experiment [4] (setting [10]), 11000. In experiment [5], the result was inactive. In experiment [6], the z-score was 0.185 (inactive).
Consider `O=C(O)CC1CCCc2ccccc2C1O` (centres undefined), for which, in experiment [1], the period change is 0.085 h (inactive). Also, the inhibition in experiment [2] was -4% (inactive). Besides, the fluorescence ratio (interference) in experiment [3] was 1 (inactive). Besides, the results for the fold change in experiment [4] (setting [7]) and in experiment [4] (setting [8]) were 1.02 (inactive) and 1.73, respectively. The cell count in experiment [4] (setting [9]) came to 10700; in experiment [4] (setting [10]), 10500. For the same molecule, the call in experiment [5] was inactive. Moreover, the z-score in experiment [6] was 0.315 (inactive).
Take `Nc1ccc(CCNc2ncnc3c2ncn3C2OC(CO)C(O)C2O)cc1` (centres undefined): in experiment [1], the period change is 0.215 h (inactive). Also, in experiment [2], the inhibition is -1% (inactive). Besides, the fluorescence ratio (interference) in experiment [3] is 1 (inactive). Further, the fold change in experiment [4] (setting [7]) is 1.01 (inactive); in experiment [4] (setting [8]), 1.75. Also, the cell count in experiment [4] (setting [9]) was found to be 10600; in experiment [4] (setting [10]) it was 10500. Moreover, the molecule was called inactive in experiment [5]. Also, the z-score in experiment [6] was 0.795 (inactive).
Consider `N[C@@H](CCC(=O)N[C@H](CSN=O)C(=O)NCC(=O)O)C(=O)O`, for which the period change in experiment [1] was 0.1 h (inactive). For the same molecule, the inhibition in experiment [2] is -3% (inactive). In addition, the fluorescence ratio (interference) in experiment [3] was 1 (inactive). Further, the fold change in experiment [4] (setting [7]) was 1.04 (inactive); in experiment [4] (setting [8]) it was 1.18. The cell count was determined as 10800 in experiment [4] (setting [9]) and 10400 in experiment [4] (setting [10]). In addition, the outcome in experiment [5] was inactive. Further, in experiment [6], the z-score is 0.335 (inactive).
As to `COc1cc(C(O)C(=O)O)ccc1O` (centres undefined), the period change in experiment [1] is 0.03 h (inactive). Besides, the inhibition in experiment [2] was -2% (inactive). Moreover, the fluorescence ratio (interference) in experiment [3] is 1 (inactive). The results for the fold change in experiment [4] (setting [7]) and in experiment [4] (setting [8]) were 0.986 (inactive) and 1.43, respectively. The cell count in experiment [4] (setting [9]) is 10600; in experiment [4] (setting [10]), 10700. For the same molecule, the molecule was classed as inactive in experiment [5]. Besides, in experiment [6], the z-score is -0.02 (inactive).

Usually inhibition stands for the drop in the measured response relative to a control, in per cent.
